Experimental findings from PubChem BioAssay AID2708 (National Center for Advancing Translational Sciences (NCATS), 2010) are described below.

The other results are listed elsewhere or left out. Inconclusive results are not listed. Unmarked numbers belong to inactive results. Calls of active or inactive are those of the source. Calls come from the whole dose curve; as a rule, active = well fitted inhibition curve with a large enough effect; inconclusive = small, poorly fitted or top-dose-only effect; inactive = no such curve, though single readings can be large or run the other way. Peptide text beside a SMILES is read from it. * marks the point of attachment. Bz = O=C(c1ccccc1)*
% is set by controls: 0 for no effect and ±100 for the full control effect; potency is the fitted concentration of half-maximal effect.

Sequence of ATP-dependent DNA helicase Q1 (Homo sapiens) (P46063 whole entry, looked up): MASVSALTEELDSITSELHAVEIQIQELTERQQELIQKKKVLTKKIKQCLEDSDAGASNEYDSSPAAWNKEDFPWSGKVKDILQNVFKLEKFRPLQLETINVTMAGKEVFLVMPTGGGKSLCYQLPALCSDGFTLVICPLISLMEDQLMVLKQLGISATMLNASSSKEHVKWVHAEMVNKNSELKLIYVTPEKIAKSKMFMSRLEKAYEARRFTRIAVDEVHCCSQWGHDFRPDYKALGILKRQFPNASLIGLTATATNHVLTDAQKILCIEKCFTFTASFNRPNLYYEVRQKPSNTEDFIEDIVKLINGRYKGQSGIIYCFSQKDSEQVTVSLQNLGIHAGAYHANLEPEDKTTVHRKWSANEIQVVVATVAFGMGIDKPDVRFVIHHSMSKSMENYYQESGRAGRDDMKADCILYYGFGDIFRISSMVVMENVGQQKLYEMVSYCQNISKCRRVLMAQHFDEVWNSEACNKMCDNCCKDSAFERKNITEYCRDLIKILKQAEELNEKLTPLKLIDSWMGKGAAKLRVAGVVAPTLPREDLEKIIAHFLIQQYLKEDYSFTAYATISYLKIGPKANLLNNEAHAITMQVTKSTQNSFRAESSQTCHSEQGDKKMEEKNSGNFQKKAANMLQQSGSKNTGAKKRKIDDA

In the experiment the target is ATP-dependent DNA helicase Q1 (Homo sapiens) (UniProt P46063). In words: Confirmation qHTS Assay for Inhibitors of RecQ-Like Dna Helicase 1 (RECQ1). Note: nearly all actives have a fitted effect of over 45% in size. Particulars: RECQ1 helicase DNA unwinding, fluorescence; series mostly up to 229 µM; activity change, negative = inhibition: at the top concentration. The text has this:
Survival of cells and the faithful propagation of the genome depend on elaborate mechanisms of detecting and repairing DNA damage. Treatment of advanced cancer relies on radiation therapy or chemotherapy, which kill cancer cells by causing extensive DNA damage. It is often found, that cancer cells develop resistance to therapy through enhanced activity of DNA repair functions; this has led to an increased interest in developing drugs that interfere with DNA repair, which could sensitize cancer cells to conventional therapy.
This validation qHTS assay pertains to human RECQ1, which is important in resolving abnormal DNA structures formed during replication or homologous recombination. Shutting down the expression of RECQ1 leads to chromosomal instability and higher radiation sensitivity in cultured cells.
The validation assay was a fluorescence quenching based kinetic qHTS for RECQ1 Helicase DNA unwinding. The activity was measured as ATP-dependent separation of a 20-bp DNA duplex extended by 30-nt single-stranded tails (forked duplex). The forked DNA substrate was tagged with rhodamine fluorophore (carboxytetramethyl rhodamine, TAMRA) and BHQ-2 (Black Hole Quencher 2) dark quencher. Strand separation results in an increase in the fluorescence of TAMRA (excitation 525 nm, emission 598 nm). This substrate construct operates in a red-shifted region where very few compound library members have been noted to fluoresce (PubChem AIDs 593 and 594). An additional feature of the assay is the inclusion of 2.5 ug/ml poly (dIdC), to reduce interference by compounds such as DNA intercalators, a major source of false inhibitors.
Opher Gileadi, Structural Genomics Consortium, University of Oxford
Screening Center PI: Austin, C.P.
Screening Center: NIH Chemical Genomics Center [NCGC]
Three uL of reaction buffer (25 mM Tris-HCl (pH 8.0), 5 mM NaCl, 2 mM MgCl2, 1mM DTT, 0.01% Tween- 20, and 2.5 ug/ml poly(dI-dC), including enzyme (50 nM RECQ1T1), were dispensed into a 1536-well Greiner black assay plate via solenoid-valve based nanoliter dispensers. Compounds (23 nl each in columns 5-48) and control (23 nl each in column 2 as dose-response) were transferred via a Kalypsys pintool equipped with a 1536-pin array. The plates were incubated for 15 min at room temperature, and then 1 ul of substrates (200 nM DNA and 2 mM ATP, final concentrations) was added to start the reaction. The plate was transferred into a ViewLux high-throughput CCD imager where the reaction progress was measured in a discontinuous kinetic mode (two reads spaced 2 hours apart, with intermediate room temperature incubation of the covered assay plate) by using standard red-fluorescence optics (excitation filter 525 nm, emission filter 598 nm). Enzyme-free and vehicle (DMSO) controls were included for signal normalization.
(Quantitative high-throughput screening tests each substance at several concentrations.)
Consider `O=C(NC(Cc1c[nH]c2ccccc12)C(=O)O)/C(=C/c1ccco1)NC(=O)c1ccccc1` (configuration not stated), for which the “activity change, negative = inhibition” value was 3.08%. Still for that read-out and setting: next, `COc1cc(C2C(C(=O)c3ccc(C)o3)=C(O)C(=O)N2CCc2ccccc2)ccc1O` (configuration not stated): 11.1%.

Consider `CC1Cc2ccccc2N1C(=O)CSc1nnc(-c2ccc(S(=O)(=O)N3CCCC3)cc2)n1C` (configuration not stated), for which the “activity change, negative = inhibition” value is 7.7%. As to `O=C(CCn1nnc2ccccc2c1=O)N[C@@H](Cc1c[nH]c2ccccc12)C(=O)O`, the “activity change, negative = inhibition” value was 2.77%. Still for that read-out and setting: next, `CC1(C)OC2CC(=O)OC[C@@]23C1CC(=O)[C@]1(C)C3CC[C@@]2(C)C(c3ccoc3)OC(=O)C3O[C@@]321` (some centres not stated): 0.401%.

Regarding `CC(C)(O)c1ccccc1CC[C@H](SCC1(CC(=O)O)CC1)c1cccc(/C=C/c2ccc3ccc(Cl)cc3n2)c1`, the Potency was 40.8 µM (active). For the compound `O=C(NCc1ccccc1)C1=C[C@@H](C2CCCCC2)C[C@@H](OCc2ccc(CO)cc2)O1`, the “activity change, negative = inhibition” value is -5.77% [at 114 µM].

For the compound `O=C(c1cc2c(s1)CCC2)N1CCN(c2ccccc2)CC1`, the Potency is 39.8 µM (active). With `O=C(N/N=C/c1sc(N2CCCCC2)nc1-c1cccs1)c1cccnc1`, the “activity change, negative = inhibition” value was 4.33% [at 114 µM].

Consider `Oc1ccc(N=Cc2sc3ccccc3c2Cl)cc1`, for which the “activity change, negative = inhibition” value was -1.16% [at 114 µM].

Turning to `COc1ccc(-c2nc3c(c(SCC(=O)Nc4ccc(C(=O)O)cc4)n2)Cc2ccccc2O3)cc1`, the Potency was 2.89 µM (active). Same read-out and setting: next, `CC(=O)Nc1ccc(Nc2c3ccccc3nc3ccccc23)cc1`: 22.4 µM (active). On the same count and under the same terms, the result for `Cc1ccc(C)n1C(Cc1ccccc1)C(=O)O` (configuration not stated) reads 22.4 µM (active).

For `O=C(NC(Cc1ccccc1)C(=O)N1CCCC1C(=O)O)c1ccccc1` (stereo not drawn) (Bz-Phe-Pro-OH; configuration not given here), the “activity change, negative = inhibition” value was 1.28%. With `O=C(O)CCn1c(SCc2cc(=O)n3ccccc3n2)nc2ccsc2c1=O`, the “activity change, negative = inhibition” value was 1.05%. As to `c1ccc(CSc2nnc(-c3ccco3)c(-c3ccco3)n2)cc1`, the Potency was 39.8 µM (active). In the case of `Cc1ccccc1NC(=O)CN1C(=O)N/C(=C\c2cccn2-c2cccc(C(=O)O)c2)C1=O`, the Potency was 31.6 µM (active).
